From PubChem BioAssay AID1159580 (chemical genetic matrix, 2015)
Screen size: about 5,500 compounds; about 2,000 (36%) were called active. About 18% were inconclusive and are not listed. No stated cut-off is given here; in the data, active means normalized growth mostly below about 0.91 (no sharp cut-off); inconclusive means no clear call, values can overlap the other calls; inactive means mostly above about 0.92. The list shows a part of the results.

Assay: chemical genetic growth profiling, strain panel (AID 1159580);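 further: tested at 20 µM; growth read once vehicle control cultures reached saturation at 30 °C; 1 = growth at the plate median or of vehicle wells; lower values mean less growth of the strain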
Conditions: growth OD

Measured: normalized growth

CCC(C)C(OC(C)=O)C(=O)OC1C(O)C2C3(C)C=CC(=O)C(C)(C)C3CC(OC(=O)C(O)C(C)C)C2(C)C23OC2CC(c2ccoc2)C13C (stereo unspecified)
inactive: S. cerevisiae deletion strains, locus YAL013W, strain DEP1, active compounds read low 1.01 | S. cerevisiae deletion strains, locus YBR021W, strain FUR4, active compounds read low 0.996 | S. cerevisiae deletion strains, locus YBR229C, strain ROT2, active compounds read low 0.989 | S. cerevisiae deletion strains, locus YCL029C, strain bik1, active compounds read low 0.978 | S. cerevisiae deletion strains, locus YDL035C, strain GPR1, active compounds read low 0.976 | S. cerevisiae deletion strains, locus YDL074C, strain BRE1, active compounds read low 1.02 | S. cerevisiae deletion strains, locus YDL101C, strain DUN1, active compounds read low 1 | S. cerevisiae deletion strains, locus YDL134C, strain PPH21, active compounds read low 1 | S. cerevisiae deletion strains, locus YDL185W, strain tfp1, active compounds read low 0.988 | S. cerevisiae deletion strains, locus YDL192W, strain arf1, active compounds read low 0.989 | S. cerevisiae deletion strains, locus YDR101C, strain arx1, active compounds read low 0.991 | S. cerevisiae deletion strains, locus YDR150W, strain NUM1, active compounds read low 1.01 | S. cerevisiae deletion strains, locus YDR162C, strain NBP2, active compounds read low 1.02 | S. cerevisiae deletion strains, locus YDR318W, strain mcm21, active compounds read low 0.966 | S. cerevisiae deletion strains, locus YDR388W, active compounds read low 0.988 | S. cerevisiae deletion strains, locus YDR502C, strain sam2, active compounds read low 1.02 | S. cerevisiae deletion strains, locus YEL061C, strain CIN8, active compounds read low 1 | S. cerevisiae deletion strains, locus YER110C, active compounds read low 0.992 | S. cerevisiae deletion strains, locus YER155C, strain BEM2, active compounds read low 1 | S. cerevisiae deletion strains, locus YER167W, strain BCK2, active compounds read low 0.982 | S. cerevisiae deletion strains, locus YGL078C, strain dbp3, active compounds read low 1 | S. cerevisiae deletion strains, locus YGL086W, strain mad1, active compounds read low 0.978 | S. cerevisiae deletion strains, locus YGL248W, strain PDE1, active compounds read low 0.999 | S. cerevisiae deletion strains, locus YGR078C, strain PAC10, active compounds read low 1.04 | S. cerevisiae deletion strains, locus YGR135W, strain pre9, active compounds read low 1.02 | S. cerevisiae deletion strains, locus YGR229C, strain SMI1, active compounds read low 1.02 | S. cerevisiae deletion strains, locus YGR252W, strain gcn5, active compounds read low 0.946 | S. cerevisiae deletion strains, locus YHR030C, strain SLT2, active compounds read low 0.994 | S. cerevisiae deletion strains, locus YHR079C, strain IRE1 (second series), active compounds read low 1 | S. cerevisiae deletion strains, locus YHR094C, strain hxt1, active compounds read low 0.988 | S. cerevisiae deletion strains, locus YHR129C, strain ARP1, active compounds read low 1 | S. cerevisiae deletion strains, locus YHR200W, strain rpn10, active compounds read low 0.987 | S. cerevisiae deletion strains, locus YIL066C, strain RNR3, active compounds read low 0.994 | S. cerevisiae deletion strains, locus YIL073C, strain SPO22, active compounds read low 0.902 | S. cerevisiae deletion strains, locus YIL125W, strain kgd1, active compounds read low 0.986 | S. cerevisiae deletion strains, locus YIR030C, strain dcg1, active compounds read low 0.988 | S. cerevisiae deletion strains, locus YJL095W, strain BCK1, active compounds read low 1.05 | S. cerevisiae deletion strains, locus YJL134W, strain LCB3, active compounds read low 0.997 | S. cerevisiae deletion strains, locus YJL168C, strain set2, active compounds read low 0.992 | S. cerevisiae deletion strains, locus YJL187C, strain SWE1 (second series), active compounds read low 1.01 | S. cerevisiae deletion strains, locus YJR043C, strain POL32, active compounds read low 0.969 | S. cerevisiae deletion strains, locus YJR075W, strain HOC1, active compounds read low 1.01 | S. cerevisiae deletion strains, locus YKL009W, strain mrt4, active compounds read low 1.08 | S. cerevisiae deletion strains, locus YKL068W, active compounds read low 1 | S. cerevisiae deletion strains, locus YKL085W, strain MDH1 (second series), active compounds read low 1.04 | S. cerevisiae deletion strains, locus YKL085W, strain MDH1, active compounds read low 1.04 | S. cerevisiae deletion strains, locus YKL190W, strain CNB1, active compounds read low 0.998 | S. cerevisiae deletion strains, locus YKR001C, strain vps1, active compounds read low 0.991 | S. cerevisiae deletion strains, locus YLR039C, strain RIC1, active compounds read low 0.962 | S. cerevisiae deletion strains, locus YLR058C, strain SHM2, active compounds read low 0.995 | S. cerevisiae deletion strains, locus YLR102C, strain apc9, active compounds read low 0.982 | S. cerevisiae deletion strains, locus YLR262C, strain YPT6, active compounds read low 0.973 | S. cerevisiae deletion strains, locus YLR268W, strain sec22, active compounds read low 1.02 | S. cerevisiae deletion strains, locus YLR330W, strain CHS5, active compounds read low 0.996 | S. cerevisiae deletion strains, locus YLR342W, strain FKS1 (second series), active compounds read low 0.987 | S. cerevisiae deletion strains, locus YLR371W, strain rom2, active compounds read low 0.985 | S. cerevisiae deletion strains, locus YLR418C, strain cdc73, active compounds read low 1 | S. cerevisiae deletion strains, locus YML016C, strain PPZ1, active compounds read low 1 | S. cerevisiae deletion strains, locus YML032C, strain rad52, active compounds read low 0.97 | S. cerevisiae deletion strains, locus YML124C, strain tub3, active compounds read low 0.993 | S. cerevisiae deletion strains, locus YMR078C, strain ctf18, active compounds read low 0.977 | S. cerevisiae deletion strains, locus YMR223W, strain ubp8, active compounds read low 0.983 | S. cerevisiae deletion strains, locus YMR263W, strain SAP30, active compounds read low 1.04 | S. cerevisiae deletion strains, locus YMR307W, strain GAS1, active compounds read low 0.912 | S. cerevisiae deletion strains, locus YNL067W, strain RPL9B, active compounds read low 1.03 | S. cerevisiae deletion strains, locus YNL128W, strain TEP1, active compounds read low 1.01 | S. cerevisiae deletion strains, locus YNL153C, strain GIM3, active compounds read low 1.05 | S. cerevisiae deletion strains, locus YNL233W, strain BNI4, active compounds read low 1.03 | S. cerevisiae deletion strains, locus YNL250W, strain rad50, active compounds read low 0.992 | S. cerevisiae deletion strains, locus YNL271C, strain bni1, active compounds read low 0.993 | S. cerevisiae deletion strains, locus YNL298W, strain CLA4, active compounds read low 0.99 | S. cerevisiae deletion strains, locus YNL307C, strain MCK1, active compounds read low 0.979 | S. cerevisiae deletion strains, locus YNL322C, strain KRE1, active compounds read low 0.999 | S. cerevisiae deletion strains, locus YNR052C, strain pop2, active compounds read low 0.988 | S. cerevisiae deletion strains, locus YOL006C, strain TOP1, active compounds read low 0.949 | S. cerevisiae deletion strains, locus YOL012C, strain htz1 2.38 | S. cerevisiae deletion strains, locus YOL147C, strain pex11, active compounds read low 0.999 | S. cerevisiae deletion strains, locus YOR061W, strain CKA2, active compounds read low 1 | S. cerevisiae deletion strains, locus YOR069W, strain VPS5, active compounds read low 0.978 | S. cerevisiae deletion strains, locus YOR136W, strain idh2, active compounds read low 0.979 | S. cerevisiae deletion strains, locus YOR144C, strain elg1, active compounds read low 1 | S. cerevisiae deletion strains, locus YOR184W, strain ser1, active compounds read low 0.946 | S. cerevisiae deletion strains, locus YOR316C, strain cot1, active compounds read low 0.996 | S. cerevisiae deletion strains, locus YPL055C, strain LGE1, active compounds read low 1.05 | S. cerevisiae deletion strains, locus YPL241C, strain CIN2, active compounds read low 1 | S. cerevisiae deletion strains, locus YPR119W, strain clb2, active compounds read low 0.993 | S. cerevisiae deletion strains, locus YPR141C, strain kar3, active compounds read low 0.99 | S. cerevisiae deletion strains, locus YPR163C, strain tif3, active compounds read low 0.986 | S. cerevisiae deletion strains, locus YPR167C, strain met16, active compounds read low 0.99 | S. cerevisiae deletion strains, strain wtn01, active compounds read low 1 | S. cerevisiae strains, strain wild type, active compounds read low 0.985
